# Out of some 330,000 compounds screened, about 1,900 (0.58%) were called active. Inconclusive results (about 4%) are left out. Rule as the data show it: inconclusive = inhibition above about 70% without an active follow-up result; inactive = below that. A selection follows. Results with a measured potency or affinity are listed apart.
# Assay: M. tuberculosis growth inhibition, HTS (AID 449762);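 also: bacterial growth assessed after seven days of incubation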
# Conditions: M. tuberculosis H37Rv growth inhibition, 7H9 media; at 25 µM; stronger effect = higher value
row,Compound,inhibition
1,COc1ccc(-c2nnc(SCc3ccc(C(=O)O)cc3)n2C)cc1OC,2.72% (inactive)
2,COc1ccc(C(=O)C2CCN(C(=S)NCC3CCCO3)CC2)cc1 (stereo unspecified),0.55% (inactive)
3,CC(C)=CCC[C@](C)(O)C1CC[C@]2(C)C1[C@H](O)CC1[C@@]3(C)CC[C@H](O[C@@H]4O[C@H](CO)[C@@H](O)[C@H](O)[C@H]4O[C@@H]4O[C@H](CO)[C@@H](O)[C@H](O)[C@H]4O)C(C)(C)C3CC[C@]12C (stereo partly specified),-2.47% (inactive)
4,CC(C)=CCC[C@](C)(O[C@@H]1O[C@H](CO[C@@H]2OC[C@@H](O)[C@H](O)[C@H]2O)[C@@H](O)[C@H](O)[C@H]1O)C1CC[C@]2(C)C1[C@H](O)CC1[C@@]3(C)CC[C@H](O[C@@H]4O[C@H](CO)[C@@H](O)[C@H](O)[C@H]4O)C(C)(C)C3CC[C@]12C (stereo partly specified),1.5% (inactive)
5,N#Cc1cc(Nc2c(N)nc[nH]c2=O)c([N+](=O)[O-])cc1C#N,-9.11% (inactive)
6,CCc1ccccc1OCCCOc1ccc(OC)cc1,3.7% (inactive)
7,O=C(COC(=O)c1ccc([N+](=O)[O-])s1)NCc1ccccc1,40.3% (inactive)
8,Cc1[nH]c2ccccc2c1C(=O)COC(=O)c1ccccc1O,-1.43% (inactive)
9,CC(C)[C@H](NC(N)=O)C(=O)NNC(=O)COc1cccc(C(F)(F)F)c1,-1.74% (inactive)
10,CC(C)Oc1ccc(NC(N)=O)cc1,-11.6% (inactive)
11,CCOc1ccc(NC(C)=O)cc1,3.93% (inactive)
12,CCOC(=O)C(=O)Nc1ccc(OCc2ccccc2)cc1,62.7% (inactive)
13,CC(C)NC(=O)COc1ccc(OCc2ccccc2)cc1,-4.33% (inactive)
14,Cc1ccc(S(=O)(=O)n2nc(-n3c(C)ccc3C)c3c(F)cccc32)c2ccccc12,11.8% (inactive)
15,O=C(N/N=C/C=C/c1ccccc1[N+](=O)[O-])c1cccs1,-11.8% (inactive)
16,O=C(N/N=C/C=C/c1ccc([N+](=O)[O-])cc1)c1cccs1,3.01% (inactive)
17,Cc1noc(NS(=O)(=O)c2ccc(NC(=O)C(C)(C)C)cc2)c1C,3.27% (inactive)
18,C=CCNC(=O)Cc1ccc(S(=O)(=O)N2CCOCC2)s1,-1.17% (inactive)
19,COc1cc(C(C)=O)ccc1OCC(O)Cn1nc(C)c(Br)c1C (stereo unspecified),3.09% (inactive)
20,NS(=O)(=O)c1ccc(CNC(=O)c2ccc3ccccc3n2)cc1,7.68% (inactive)
21,O=C(Cc1cn2ccsc2n1)Nc1nc2c(s1)CCCC2,-0.56% (inactive)
22,O=C(Cc1cn2ccsc2n1)Nc1nc2c(s1)CN(Cc1ccccc1)CC2,-6% (inactive)

row,Compound,inhibition
1,COc1ccc(S(=O)(=O)Nc2c3ccccc3nc(=O)n2-c2ccccc2)cc1,5.16% (inactive)
2,O=C1CCC(C(=O)N(Cc2cccs2)C2(C(=O)NC3CCCCC3)CCCCC2)N1 (stereo unspecified),1.48% (inactive)
3,O=C1C=C(c2ccc(Oc3ccccc3)cc2)C[C@@H](c2ccc(F)cc2)C1,24.8% (inactive)
4,CCOc1ccc(OCCCC(=O)Nc2cc(Cl)ccc2-n2cncn2)cc1,9.23% (inactive)
5,N#CC(C#N)=C1CCc2ccccc2N1,-3.11% (inactive)
6,O=C(NCCO)/C(=C\c1ccc([N+](=O)[O-])o1)NC(=O)c1ccccc1,59% (inactive)
7,CCCCOC(=O)/C(=C\c1ccc([N+](=O)[O-])o1)NC(=O)c1ccccc1,-4.98% (inactive)
8,COc1ccc(C2C(C(=O)Nc3ccccn3)=C(C)Nc3ncnn32)c(OC)c1 (stereo unspecified),-4.42% (inactive)
9,COc1ccc(OC)c(-c2csc(NC(=O)CSc3ccccc3)n2)c1,-4.32% (inactive)
10,COc1ccc(CC(=O)Nc2ccc(S(=O)(=O)Nc3onc(C)c3C)cc2)cc1OC,5.55% (inactive)
11,COc1ccc(NC(=O)COC(=O)CCCc2c[nH]c3ccccc23)cc1,37.6% (inactive)
12,COc1ccc(C2NN=C(c3c[nH]c4ccccc34)C2O)cc1 (stereo unspecified),4.48% (inactive)
13,O=C(COC(=O)c1ccc2c(c1)C(=O)N(CCc1ccccc1)C2=O)Nc1ccc(OC(F)F)cc1,-2.61% (inactive)
14,CCC(CO)(C(=O)OC1C[N+]2(C)CCC1CC2)c1ccccc1 (stereo unspecified),-13.2% (inactive)
15,OCCN1CCN(Cc2cc(Cl)c3cccnc3c2O)CC1,6.31% (inactive)
16,CCOC(=O)N1CCN(Cc2ccc(O)c3ncccc23)CC1,55.4% (inactive)
17,CC(=O)Nc1ccc(S(=O)(=O)NCCc2c[nH]c3ccc(C)cc23)cc1,0.51% (inactive)
18,COc1ccc(CNC(=O)[C@@H]2CC=C[C@@H]3CCN(Cc4ccc(Cl)c(Cl)c4)C(=O)[C@@H]32)cc1,18.4% (inactive)
19,COc1ccc(OCCCCN(C)Cc2ccccc2)cc1,13.7% (inactive)
20,O=C(NNC(=S)Nc1ccccc1)c1ccncc1,7.24% (inactive)
21,CCOc1ccc(C2c3[nH]c4ccccc4c3CCN2Cc2cccn2-c2ncccn2)cc1 (stereo unspecified),67.7% (inactive)
22,COc1cccc(C2c3[nH]c4ccccc4c3CCN2Cc2cccn2-c2ncccn2)c1 (stereo unspecified),2.06% (inactive)

row,Compound,inhibition
1,Cc1ccc(CNC(=O)CSCc2cccc(F)c2)cc1,12.3% (inactive)
2,CNC(=S)N/N=C/c1c(C)nn(-c2ccc(F)cc2)c1Cl,6.49% (inactive)
3,CC1=C(C)CC(C(=O)Nc2nccs2)C(C(=O)O)C1 (stereo unspecified),-4.95% (inactive)
4,S=c1nccc(-c2ccc(Cl)cc2)[nH]1,54.5% (inactive)
5,S=c1nccc(-c2ccc3c(c2)CCO3)[nH]1,3.97% (inactive)
6,COc1ccc(C2C(C#N)=C(N)Oc3cc(C)n(Cc4ccncc4)c(=O)c32)cc1 (stereo unspecified),-7.68% (inactive)
7,O=C(CCn1cnc2ccccc2c1=O)Nc1ccc2c(c1)OCCO2,-3.32% (inactive)
8,CCN(CC)c1ccc2c(Cl)cc(=O)oc2c1,5.83% (inactive)
9,CCN(CC)c1ccc2c(C)c(Cl)c(=O)oc2c1,-3.19% (inactive)
10,Cc1nc(C)c(C(=O)OCC(=O)NCc2ccccc2Cl)s1,3.01% (inactive)
11,CCOC(=O)c1cnc2ccc(OCC)cc2c1N1CCN(c2ccccc2OC)CC1,63.7% (inactive)
12,CCOC(=O)c1cnc2ccc(OCC)cc2c1N1CCN(C)CC1,4.95% (inactive)
13,C=CCN(CC(=O)NCc1ccccc1)C(=O)c1csnn1,-1.06% (inactive)
14,O=C(O)C1CC=CCC1C(=O)NCCCN1CCCC1=O (stereo unspecified),-30.3% (inactive)
15,Cc1ccc(-c2cc(-c3ccc(C)cc3)[n+](-c3ccc(C(=O)O)cc3)c(-c3ccc(C)cc3)c2)cc1,6.26% (inactive)
16,O=[N+]([O-])c1ccc2nc(-[n+]3c(-c4ccccc4)cc(-c4ccccc4)cc3-c3ccccc3)[nH]c2c1,27.2% (inactive)
17,Cc1ccc(-c2cc(-c3ccccc3)cc(-c3ccccc3)[n+]2-c2ccc(C(=O)O)cc2)cc1,-6.06% (inactive)
18,O=C(O)c1ccc(-[n+]2c(-c3ccccc3)cc(-c3ccccc3)cc2-c2ccccc2)cc1,-13.1% (inactive)
19,O=C([O-])c1ccc(-[n+]2c(-c3ccccc3)cc(-c3ccccc3)cc2-c2ccccc2)cc1,55.9% (inactive)
20,O=[N+]([O-])c1ccc(-[n+]2c(-c3ccccc3)cc(-c3ccccc3)cc2-c2ccccc2)cc1,8.42% (inactive)
21,CC(C)(C)OC(=O)[C@H](Cc1ccccc1)NC(=O)c1nc[nH]c1C(=O)N[C@@H](CCCCN)C(=O)OC(C)(C)C,-1.19% (inactive)
22,CC(Cc1ccco1)NC(=O)c1ccc(C(F)(F)F)cc1 (stereo unspecified),4.71% (inactive)

row,Compound,inhibition
1,COc1ccc(Cl)cc1NC(=O)NCCN1CCNC1=O,0.11% (inactive)
2,COc1ccc(/C(N)=N/OC(=O)CCCc2ccccc2)cc1OC,14.8% (inactive)
3,O=C(O)c1cccc(NC(=O)c2cc(S(=O)(=O)N3CCOCC3)cs2)c1,-7.54% (inactive)
4,CCOC(=O)N1CCC(N(CCN(C)C)C(=S)Nc2ccccc2OCC)CC1,7.57% (inactive)
5,CC1CCC(NCc2ccco2)CC1 (stereo unspecified),-0.39% (inactive)
6,CCC1=C(OC(=O)N(CC)CC)N2C(=O)OC(=NCCc3c[nH]c4ccccc34)[C@]2(Cc2ccccc2)[C@H]2C1=CC[C@H]1C(=O)N(CC)C(=O)[C@H]12,-7.04% (inactive)
7,CCC1=C(OC(=O)N(CC)CC)N2C(=O)OC(=NCCc3c[nH]c4ccccc34)[C@]2(Cc2ccccc2)[C@H]2C1=CC[C@H]1C(=O)N(C)C(=O)[C@H]12,68.8% (inactive)
8,O=C(NCC1CCCO1)C(=O)N/N=C/c1c(F)cccc1Cl (stereo unspecified),5.59% (inactive)
9,NC(N)=Nc1nc2ccccc2o1,4.74% (inactive)
10,CCCCN(C(=O)c1cnccn1)c1c(N)n(CCC)c(=O)[nH]c1=O,-6.33% (inactive)
11,CCC(=O)c1ccc(OCC(O)CN2CCN(c3ccc(F)cc3)CC2)cc1 (stereo unspecified),-1.98% (inactive)
12,CCC(=O)c1ccc(OCC(O)CN2CCN(c3ccccn3)CC2)cc1 (stereo unspecified),4.67% (inactive)
13,N#Cc1ccc(OCC(O)CN2CCN(CC(O)COc3ccc(C#N)cc3)CC2)cc1 (stereo unspecified),-5.84% (inactive)
14,OC(CN1CCN(c2ncc(C(F)(F)F)cc2Cl)CC1)c1ccccc1 (stereo unspecified),32.4% (inactive)
15,O=[N+]([O-])c1cc([N+](=O)[O-])c(Oc2cc(F)ccc2F)cc1NN1CCCCC1,5.39% (inactive)
16,O=C(NCCc1ccccc1)C(=O)c1cn(CC(=O)N2CCCC2)c2ccccc12,-0.08% (inactive)
17,COc1cc(NC(=O)c2cccnc2SC)cc(OC)c1OC,-4.5% (inactive)
18,Cc1cccc(NC(=O)c2nc[nH]c2C(=O)N(C)Cc2ccccc2)c1,27.5% (inactive)
19,COc1cc(OC)cc(C(=O)N[C@H](C(=O)NC23CC4CC(CC(C4)C2)C3)C(C)C)c1,-8.25% (inactive)
20,CCCCCN(C(=O)CCC(=O)OCCOc1cccc(C)c1)c1c(N)n(CCCC)c(=O)[nH]c1=O,44.3% (inactive)

# — PubChem BioAssay AID449762 (Southern Research Specialized Biocontainment Screening …, 2010)
